Source: PubChem BioAssay
Active and inactive are the calls of the source. Unless noted, how the calls were made is not given here.

Assays:
[1] = test system: Wnt5a (protein binding on small-molecule microarray); test: Wnt5a binders on small-molecule microarray, primary screen, biophysical, 635/667 nm fluorescence (AID 1142); conditions: 635 nm fluorescence, higher = more signal;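 further: fluorescence read at 667 nm with signal to noise per printed feature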
[2] = cell viability in Huh7 cells, primary screen, cytotoxicity control for HCV replication inhibitor project, CellTiter-Glo luminescence, basal, 48 h (AID 1143); conditions: Huh7 HCV replicon, higher = more signal, called active from +8 up or from −8 down;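 further: Huh7 hepatoma cells carrying a hepatitis C replication reporter with no stimulus; test concentration not given here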
[3] = P. aeruginosa biofilm formation inhibitors, primary screen, PAO1 strain, BacTiter-Glo luminescence, LB-PBS (AID 1144); conditions: 12 h, higher = more signal
[4] = CREB reporter modulators without forskolin, primary screen, cell-based, PC12, CRE-LacZ reporter, unstimulated (AID 1145); conditions: no forskolin, luminescence, 4.5 h, higher = more signal, called active from +8 up or from −8 down
[5] = CREB reporter modulators under forskolin, primary screen, cell-based, PC12, CRE-LacZ reporter, forskolin-stimulated (AID 1146); conditions: luminescence, 4.5 h, higher = more signal, called active from +8 up or from −8 down;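 further: PC12 cells with 6xCRE LacZ reporter stimulated by forskolin 10 µM; beta-galactosidase reporter signal reflecting CREB driven transcription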
[6] = biological target: Streptavidin (Streptomyces avidinii) (UniProt P22629); test: streptavidin binders on small-molecule microarray, primary screen, artefact control for SMM compound annotation, biophysical, 635/667 nm fluorescence (AID 1147); conditions: streptavidin binding, higher = more signal;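 further: signal reflects streptavidin binding to arrayed compounds as a control protein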
Streptavidin (Streptomyces avidinii), sequence (P22629 whole entry, looked up): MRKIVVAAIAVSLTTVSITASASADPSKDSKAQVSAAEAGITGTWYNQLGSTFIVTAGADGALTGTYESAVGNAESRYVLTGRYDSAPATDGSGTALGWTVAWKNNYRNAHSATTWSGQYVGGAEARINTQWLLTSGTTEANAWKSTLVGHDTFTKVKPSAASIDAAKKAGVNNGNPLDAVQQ

[7] = small-molecule binders of probe aInhba, primary screen, biochemical, small-molecule microarray, 635/667 nm fluorescence (AID 1148); conditions: higher = more signal;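 further: score merges 667nm spot fluorescence with signal-to-noise for antibody binding to printed compounds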
[8] = biological target: Torsin-1A (Homo sapiens) (UniProt O14656); test: torsin A binders from cell lysate, primary screen, small-molecule microarray, wild-type, 635/667 nm (AID 1149); conditions: COS7 hTOR1A-WT lysate, 635 nm fluorescence, higher = more signal
Torsin-1A (Homo sapiens), sequence (O14656 whole entry, looked up): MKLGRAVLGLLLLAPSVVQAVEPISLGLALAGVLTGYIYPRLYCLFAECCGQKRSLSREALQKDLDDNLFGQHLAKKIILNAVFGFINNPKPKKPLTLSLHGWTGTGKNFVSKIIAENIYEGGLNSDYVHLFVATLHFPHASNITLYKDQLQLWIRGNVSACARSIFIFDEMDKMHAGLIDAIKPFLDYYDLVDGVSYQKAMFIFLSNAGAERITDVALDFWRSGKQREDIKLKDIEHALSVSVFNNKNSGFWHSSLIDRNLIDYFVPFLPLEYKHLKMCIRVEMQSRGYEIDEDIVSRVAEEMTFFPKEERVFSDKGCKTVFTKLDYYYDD

[9] = biological target: Torsin-1A (Homo sapiens) (UniProt O14656); test: small-molecule binders of mutant TOR1A in lysate, primary screen, cell lysate, small-molecule microarray, COS7 lysate, 635/667 nm fluorescence (AID 1150); conditions: COS7 hTOR1A mutant lysate, 635 nm fluorescence, higher = more signal;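 further: score pools 667 nm emission and signal to noise measuring lysate protein binding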
[10] = test system: Sonic hedgehog protein (Shh); test: small-molecule binders of Shh protein, primary screen, biochemical, small-molecule microarray, 635/667 nm fluorescence (AID 1151); conditions: small-molecule microarray binding, 635 nm fluorescence; higher = more signal;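 further: Shh protein binding to compounds spotted on small-molecule microarray slides; score combines spot fluorescence intensity with signal-to-noise across triplicate slides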

| Compound | composite z-score [1] | z-score [2] | z-score [3] | z-score [4] | z-score [5] | composite z-score [6] | composite z-score [7] | composite z-score [8] | composite z-score [9] | composite z-score [10] |
| --- | --- | --- | --- | --- | --- | --- | --- | --- | --- | --- |
| C=CC[C@@H]1C=C[C@H](ON=C(C)CCN2CCc3nc(CC)c(CC)cc3C2)[C@@H](CO)O1 | 0.255 | -0.667 (inactive) | 0.983 (inactive) | 3.51 (inactive) | 0.319 (inactive) | 0.372 | 0.0785 | 0.97 | 1.12 | 1.85 |
| CC(C)(C)N1C(=O)[C@H]2[C@H]3[C@H](O)[C@H](O)CC(=NOCc4ccccc4)[C@@H]3CC[C@H]2C1=O | 0.351 | -0.939 (inactive) | 0.614 (inactive) | 0.16 (inactive) | 0.479 (inactive) | 0.33 | -0.0986 | 0.678 | 0.119 | 1.26 |
| COC(=O)[C@@H]1CCCN1C(=O)[C@@H](C)CO | 0.111 | -2.44 (inactive) | -0.985 (inactive) | -0.347 (inactive) | -0.397 (inactive) | 0.746 | -0.183 | 1.26 | 0.546 | 0.202 |
| CCOC(=O)C[C@H]1[C@H](OC(=O)c2ccc(C(=O)c3ccccc3)cc2)[C@@H](NC(=O)c2ccc(-c3ccccc3)cc2)c2cc(OCCCO)ccc2N1C(=O)c1ccc2ccccc2n1 | 0.599 | -0.0434 (inactive) | -1.22 (inactive) | -0.738 (inactive) | -0.286 (inactive) | 1.44 | -0.102 | 0.274 | 0.408 | 1.11 |
| COC(=O)[C@@]1(Cc2ccc(F)cc2)[C@@H]2C(=CC(=O)[C@H]2CC(=O)C(=O)N(C)C)CN1C(=O)c1ccccc1 | 0.392 | -3.59 (inactive) | 0.504 (inactive) | -0.179 (inactive) | -0.196 (inactive) | 1.7 | 0.38 | -0.441 | 0.283 | -0.367 |
| O=C1O[C@@H](c2ccccc2)[C@@H](c2ccccc2)N2[C@@H](c3ccc(OCCO)cc3)[C@]3(C(=O)Nc4ccc(C#CCCO)cc43)[C@@H](C(=O)N3CCCCCCC3)[C@H]12 | 0.825 | -1.11 (inactive) | -0.928 (inactive) | -0.168 (inactive) | 0.0629 (inactive) | 2.31 | 1.75 | 0.782 | 1.31 | 1.59 |
| O=C1NC(=O)C2C1C=CC(C(O)Cc1ccccc1)N2Nc1ccccn1 (stereo not given) | 0.0926 | -0.151 (inactive) | -0.314 (inactive) | 0.0603 (inactive) | 0.589 (inactive) | 0.125 | -0.0039 | 0.638 | 0.933 | 0.141 |
| CCc1cc2c(nc1CC)CCN(CCC(C)=NO[C@@H](C)c1cc(-c3c(C)cc(C)cc3C)no1)C2 | -0.0627 | -2.21 (inactive) | -0.626 (inactive) | 0.429 (inactive) | 0.446 (inactive) | 1.67 | -0.0762 | -0.233 | 0.0048 | 0.134 |
| O=C1c2ccccc2[C@@]2(Cc3ccccc3N(C3CC3)C2=O)[C@H](c2ccc(CO)cc2)N1Cc1ccccc1C(F)(F)F | -0.145 | -4.35 (inactive) | -0.459 (inactive) | -0.258 (inactive) | -0.0879 (inactive) | -1.07 | 0.21 | -1.02 | -0.77 | -0.537 |
| CN1C(=O)C2C=CC(C(O)c3ccc(Br)cc3)N(N(c3ccccc3)c3ccccc3)C2C1=O (stereo not given) | -0.0158 | -0.776 (inactive) | -1.19 (inactive) | 1 (inactive) | -0.342 (inactive) | 1.04 | -0.0375 | 0.293 | -0.135 | -0.583 |
| CO[C@@H]1COC(=O)CC=C[C@@H](C)[C@@H]2C=C[C@@H](O)[C@@H](COC(=O)CC=C[C@H]1C)O2 | -0.141 | -0.972 (inactive) | -0.492 (inactive) | 0.343 (inactive) | 0.427 (inactive) | -0.0469 | -0.21 | 0.666 | 0.244 | 2.18 |
| CCOC(=O)CCN1C(=O)[C@H]2[C@H]3[C@H](O)[C@H](O)CC(=NOC[C@@H](O)COCc4ccco4)[C@@H]3CC[C@H]2C1=O | -0.0579 | -0.632 (inactive) | -0.35 (inactive) | 0.251 (inactive) | 0.069 (inactive) | 0.663 | -0.197 | 0.584 | -0.0032 | -0.825 |
| [N-]=[N+]=NCc1ccccc1C[C@]1(C(=O)NCc2ccccc2)N=C(c2ccc(OCCCO)cc2)O[C@H]1c1ccccc1N=[N+]=[N-] | 0.729 | -4.38 (inactive) | -0.144 (inactive) | 0.493 (inactive) | -0.951 (inactive) | 0.83 | -0.287 | -0.0818 | 0.334 | -0.46 |
| CC(CCN1CCCCc2nc(C)c(C)cc21)=NOC(C)CN1CCCc2nc(C)c(C)cc21 (stereo not given) | 0.871 | -0.191 (inactive) | -0.812 (inactive) | -0.24 (inactive) | 0.0936 (inactive) | 1.42 | 0.637 | 1.19 | 0.863 | 1.73 |
